# Screening results deposited in PubChem by National Center for Advancing Translational Sciences (NCATS).
# KB-V1 cytotox – kills drug-selected multidrug resistant KB-V1 cells; KB-V1 MDR cells viability, CellTiter-Glo, 72 h; Potency, µM (series often up to 46.1 µM), usual class: cytotoxic; 3.4% of 400,000 active; further: on the % scale 0 is the no-effect control and ±100 the full control effect; nearly all actives have a fitted effect of over 60% in size
#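 Cells of the MDR subline KB-V1 are plated, dosed with compound at multiple concentrations, and incubated 72 h at 37 degrees C; CellTiter-Glo is then added and luminescence read after 10 min.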
# SW480 rerep – inducers of DNA re-replication in SW480 colon cancer cells | AID 624297 | 1.8% of 340,000 active | Potency, µM (highest dose often 46.1 µM), for inactives: at the top dose re-replication activation, hits mostly activators | SW480 DNA re-replication, Hoechst DNA content imaging, 48 h; further: % of control where 0% means no effect; nearly all actives have a fitted effect of over 55% in size
#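 First, 250 cells per well were seeded. Next, compound or vehicle (23 nL) was pinned in, plates sat 48 hr at 37 C. Finally Hoechst was added for 40 min before fluorescence scanning.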
# HT1080 IDH1KD tx – HT-1080 IDH1 knockdown cell toxicity (counter line); HT-1080 IDH1 knockdown viability, ATP luminescence, 48 h; Potency, µM (top dose mostly 46.1 µM), for the others: top-dose activity, negative = toxicity, usual class: cytotoxic; 2% of 360,000 active;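 further: 0% = DMSO wells and -100% = cell-free medium wells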
#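 Viability of IDH1-knockdown HT-1080 fibrosarcoma cells was assessed by CellTiter-Glo after 48 h at 37 °C with titrated compound; concentration-effect curves were classified by fit quality and response size.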
# MCF10A rereplic – inducers of DNA re-replication in MCF 10A breast cells; MCF 10A DNA re-replication, Hoechst nuclear intensity, 48 h; Potency, µM (top dose mostly 46.1 µM), for the others: at the top dose activity, positive = re-replication, hits mostly activators; 2.9% of 350,000 active; further: % of control where 0% means no effect; nearly all actives have a fitted effect of over 50% in size
# KB-3-1 tox – KB-3-1 parental cell cytotoxicity; KB-3-1 viability, CellTiter-Glo ATP luminescence, 72 h; 1.4% of 400,000 active; Potency, µM (highest dose often 46.1 µM), usual class: cytotoxic; further: on the % scale 0 is the no-effect control and ±100 the full control effect; nearly all actives have a fitted effect of over 60% in size
#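 Luminescent ATP read-out (CellTiter-Glo) measures survival of drug-naive KB-3-1 cells after 72 h compound exposure at 37 °C. Titration series was screened from lowest to highest concentration, with DMSO vehicle plates as background controls.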
# HT1080NT lethal – kills 2HG-producing HT-1080-NT fibrosarcoma cells; Potency, µM (highest dose often 46.1 µM), without a hit: at the top dose activity, negative = less viability, actives largely listed as cytotoxic; HT-1080-NT fibrosarcoma viability, CellTiter-Glo ATP luminescence, 48 h; 1.6% of 360,000 active;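 further: NT is the 2HG producing partner of a matched IDH1 knockdown line; 0% = DMSO-treated cells and -100% = media-only wells without cells; nearly all actives have a fitted effect of over 55% in size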
#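 Compounds were tested in concentration-response format on HT-1080-NT cells for 48 hours at 37 degrees C. Cell viability came from CellTiter-Glo luminescence; curves were classified by r2, response magnitude and activity.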
# * = called active by the depositor; i = inactive; ? = inconclusive; . = no result shown; ! = repeats disagree; [ ] = another dose, or the depositor's remark. Shown are actives, neighbours in structure and some others; about 8% of the full set was active somewhere. The call rests on the fitted dose curve; in most records, active means well fitted curve in the direction sought with a large enough effect; inconclusive means small, poorly fitted or top-dose-only effect, or another doubt; inactive means no such curve, though single readings can be large; an effect the other way counts as inactive or inconclusive. Potency means the concentration at half of the fitted maximal effect.
SMILES,KB-V1 cytotox,SW480 rerep,HT1080 IDH1KD tx,MCF10A rereplic,KB-3-1 tox,HT1080NT lethal
COc1ccc(-n2cc(CN(C)CCO)c(-c3cccc(F)c3)n2)cc1,i,-6%,0%,-3%,i,0%
CCCCNC(=O)C1(C)CCN1C(=O)c1cc(F)ccc1C (stereo not drawn),i,.,16%,.,i,23%
CCc1ccccc1NC(=O)C(CC)Sc1ncnc2c1sc1ccccc12 (stereo not drawn),i,.,.,.,i,.
CCN(CC)c1ccc(/C=C/c2ccccn2)cc1,i,.,.,.,0.33µM*,.
CCn1c(SC)nc2c(c1=O)SC(C)C2 (stereo not drawn),i,-17%,2%,21µM*,i,8%
CC(=O)c1c(C)nn(CC(O)COc2ccc3ccccc3c2)c1C (stereo not drawn),7.3µM*,-3%,-11%,3%,i,0%
COc1ccccc1N(Cc1ccccc1)S(=O)(=O)c1cccc(C(=O)Nc2cc(C)ccn2)c1,i,21%,?,5%,16µM*,-24%
CCC(=O)Nc1c(-c2ccc3ccccc3c2)nc2ccccn12,i,42%,-10%,-2%,i,-15%
Cc1cc(-n2c(C)c3c(C)nnc(C)c3c2C)ccc1N,i,?,-2%,21µM*,i,2%
CCCSS/C(CCO)=C(/C)N(C=O)Cc1cnc(C)nc1N,.,?,.,13µM*,.,.
Cn1c(CNc2ccccn2)c(C#N)c2ccccc21,23µM*,7%,-22%,-2%,i,-13%
CC(C)c1ccc(N2C(=O)CS(=O)(=O)C23C(=O)N(Cc2cccc(F)c2)c2ccccc23)cc1 (stereo not drawn),i,.,.,.,i,.
CCC(C)NC(=O)Cn1c(=O)n(Cc2ccc(C(=O)NCc3ccc(C)cc3)cc2)c(=O)c2ccccc21 (stereo not drawn),i,.,.,.,i,.
CCCCNC(=O)CC(C(=O)N1CCc2ccccc21)n1ccnc1 (stereo not drawn),i,-6%,10%,-1%,i,-1%
Cc1cc(O)c(S(=O)(=O)c2ccccc2)c(C)c1NS(=O)(=O)c1ccccc1,?,1%,-12%,4%,i,0%
COc1cc2c(c(OC)c1OC)-c1ccc(SC)c(=O)cc1C(NC(=O)C(F)(F)F)CC2 (stereo not drawn),0.13µM*,0.021µM*,0.0065µM*,?,0.052µM*,0.0092µM*
CC1(C)Cc2cccc(OCC(=O)Nc3ccccc3N3CCOCC3)c2O1,3.7µM*,10%,8%,?,i,11%
CN(C)c1ccc(/C=C/c2ccc3cc(F)ccc3n2)cc1,i,.,.,.,i,.
Cc1cc(NNC(=O)c2cccc(C(F)(F)F)c2)nc2c1c(C)nn2C,?,-5%,?,-2%,i,?
CC(C(=O)N1CCCC1)N(c1ccc(Cl)cc1)S(C)(=O)=O (stereo not drawn),i,.,-2%,.,i,-4%
Clc1ccc(-c2nc3ccccn3c2Nc2ccc3c(c2)OCCO3)s1,i,.,.,.,i,.
O=P(Cc1ccccc1)(Cc1ccccc1)c1ccccc1,18µM*,-3%,-7%,-1%,i,1%
CCOC(=O)N1CCN(S(=O)(=O)c2ccc(C(=O)N(CCN(C)C)c3nc4ccc(CC)cc4s3)cc2)CC1,i,-1%,-7%,6%,i,-6%
CCNc1nc(NCC)nc(Oc2ccc(C(=O)OC)cc2)n1,i,?,-1%,-2%,i,0%
CC1=Nc2ccccc2/C1=C(/C)c1c(C)[nH]c2ccccc12,i,.,.,.,?,.
SMILES,KB-V1 cytotox,SW480 rerep,HT1080 IDH1KD tx,MCF10A rereplic,KB-3-1 tox,HT1080NT lethal
CCOCC(=O)NC1CCc2cc(OC(=O)COCC)c(OC)c(OC)c2-c2ccc(SC)c(=O)cc21 (stereo not drawn),16µM*,0.082µM*,0.15µM*,?,0.0092µM*,0.073µM*
C(=C\c1cccs1)/c1ccccn1,i,.,.,.,?,.
COc1ccccc1CNC(=O)C1CC2Cn3c(nc4cc(C)c(C)cc43)C2N1C (stereo not drawn),i,18%,-4%,1%,13µM*,-9%
CCCn1c(C)cc(C(=O)COC(=O)c2cc(S(=O)(=O)NCC(C)C)c(Cl)cc2Cl)c1C,?,0%,1%,?,i,-1%
Cc1ccc(C(OCC(O)CNCc2ccc(F)cc2)c2ccccc2)cc1 (stereo not drawn),i,5.2µM*,-15%,2.6µM*,?,-23%
O=C(C1CC=CCC1)N1CCC(CO)(Cc2ccc(Cl)cc2)CC1 (stereo not drawn),12µM*,-13%,2%,1%,?,-20%
c1ccc(CSc2ccc(-c3ccc4c(c3)OCO4)nn2)cc1,i,4%,-6%,?,16µM*,-15%
CCOc1ccc(C2NC(=O)c3c(COC)cc(C)nc3N2Cc2ccccc2)cc1OC (stereo not drawn),i,.,.,.,i,.
COc1cc(C2NC(=O)NC(c3ccccc3)=C2C(C)=O)cc(Cl)c1OCC(=O)O (stereo not drawn),i,1%,11%,11%,i,2%
Cc1cccc(C)c1NC(=S)N(Cc1ccccc1)Cc1cccs1,?,0%,-6%,11%,i,-16%
NC(=O)c1oc2ccccc2c1NC(=O)c1ccc(F)cc1,i,1%,-5%,-1%,i,0%
COc1cccc(NC(=O)CN(C)C(=O)c2ccc(NC3CC3)c([N+](=O)[O-])c2)c1,7.3µM*,0%,-6%,4%,i,-3%
O=C(c1[nH]ncc1-c1cccc(Br)c1)C1CO1 (stereo not drawn),?,?,?,?,?,26µM*
O=C1CCCC2=C1C(c1ccc(O)c(O)c1)Nc1ccc3ccccc3c12 (stereo not drawn),?,26%,?,21%,i,?
CCCN(CCC)C(=O)CSc1nc2ccccc2c(=O)n1C1CCCC1,7.3µM*,22%,?,?,i,-2%
O=C1CC(Sc2nnc(-c3ccccc3)o2)C(=O)N1c1ccccc1 (stereo not drawn),i,7.3µM*,-6%,5.8µM*,i,-2%
Cc1cccc(NC(=O)CN(C)S(=O)(=O)c2ccc(Cl)cc2)n1,16µM*,-7%,-16%,-2%,i,1%
COc1ccc(NS(=O)(=O)c2cccc(NC(=O)c3ccccn3)c2)cc1,10µM*,-5%,-29%,-1%,?,-28%
CN(Cc1cccs1)C(=O)CNC(=O)c1ccco1,i,-3%,12%,7%,i,13%
